Laboratory results taken from PubChem BioAssay AID493231 (Broad Institute, 2011).
Entries with a potency or affinity are not part of this list. Active and inactive are the calls of the source. How the calls were made is not given here.

Each compound was assayed against Acyl-homoserine lactone acylase PvdQ (Pseudomonas aeruginosa (strain ATCC 15692 / DSM 22644 / CIP 104116 / JCM 14847 / LMG 12228 / 1C / PRS 101 / PAO1)) (UniProt Q9I194) (assay: PvdQ acylase enzyme activity blockers – biochemical, fluorescence, plate reader and imaging, cherry-picks, dose response (AID 493231;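 further: 0% = neutral control wells and -100% = reference inhibitor wells; more negative values mean stronger inhibition of the acylase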)). Details: purified PvdQ acylase, fluorogenic substrate; series mostly up to 10 µM; activity change, negative = inhibition: at the top concentration.
Chain of Acyl-homoserine lactone acylase PvdQ (Pseudomonas aeruginosa (strain ATCC 15692 / DSM 22644 / CIP 104116 / JCM 14847 / LMG 12228 / 1C / PRS 101 / PAO1)) (Q9I194 whole entry, looked up): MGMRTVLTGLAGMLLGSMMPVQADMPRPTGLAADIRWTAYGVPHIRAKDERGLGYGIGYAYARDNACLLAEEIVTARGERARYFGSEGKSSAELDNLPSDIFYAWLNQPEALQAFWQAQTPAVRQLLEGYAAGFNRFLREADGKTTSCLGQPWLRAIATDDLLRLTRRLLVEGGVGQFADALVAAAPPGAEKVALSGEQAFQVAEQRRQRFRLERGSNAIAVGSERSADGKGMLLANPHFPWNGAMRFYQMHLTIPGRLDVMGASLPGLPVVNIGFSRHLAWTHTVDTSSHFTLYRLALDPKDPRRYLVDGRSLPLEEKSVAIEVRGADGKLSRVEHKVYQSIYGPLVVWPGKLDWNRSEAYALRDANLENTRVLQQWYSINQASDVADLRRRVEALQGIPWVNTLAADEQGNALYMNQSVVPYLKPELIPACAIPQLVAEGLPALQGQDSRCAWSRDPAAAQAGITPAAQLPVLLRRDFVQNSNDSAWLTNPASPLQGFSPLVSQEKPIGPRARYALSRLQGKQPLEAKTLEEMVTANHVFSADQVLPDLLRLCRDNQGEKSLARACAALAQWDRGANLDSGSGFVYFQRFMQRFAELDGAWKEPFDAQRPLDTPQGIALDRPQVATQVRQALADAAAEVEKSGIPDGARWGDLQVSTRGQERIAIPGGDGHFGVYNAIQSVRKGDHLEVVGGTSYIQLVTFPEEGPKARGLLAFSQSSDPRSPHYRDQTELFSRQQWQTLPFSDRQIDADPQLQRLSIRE
In the case of `CN1C(=O)S/C(=C\c2ccc(-n3cncn3)cc2)C1=O`, the “activity change, negative = inhibition” value was -1.58 unspecified (inactive).
With `COc1ccc(OCCCC(=O)Nc2cccc(SC)c2)cc1` the “activity change, negative = inhibition” value was -103 unspecified (inactive).
With `CCOc1ccccc1-c1cc(-c2n[nH]c(=S)n2CC)c2ccccc2n1` the “activity change, negative = inhibition” value was 3.92 unspecified (inactive).
For `CCOC(=O)Nc1ccc2nc(N3CCCCCC3)sc2c1`, the “activity change, negative = inhibition” value was 16.3 unspecified (inactive).
With `Cc1[nH]nc2c1C(c1ccco1)C(C#N)=C(N)O2` (stereo not given) the “activity change, negative = inhibition” value was 10.3 unspecified (inactive).
`O=C(COC(=O)/C=C/c1cccc(Br)c1)NC1CCCCCC1` was tested, and the “activity change, negative = inhibition” value was 7.73 unspecified (inactive).
For `CC(C)Cn1nc(C(=O)Nc2nnc(C3CC3)s2)c2ccccc2c1=O`, the “activity change, negative = inhibition” value was 0.75 unspecified (inactive).
For `CCOC(=O)c1ccc(N2Cc3ccccc3C2=NC(=O)c2ccncc2)cc1`, the “activity change, negative = inhibition” value was -12.8 unspecified (inactive).
With `O=C(O)CC1S/C(=N/N=C/C=C/c2ccccc2)NC1=O` (stereo not given) the “activity change, negative = inhibition” value was -7.29 unspecified (inactive).
In the case of `CNC(=S)N/N=C/c1cc(C)n(-c2ccc(Cl)c(Cl)c2)c1C`, the “activity change, negative = inhibition” value was 4.74 unspecified (inactive).
`CCSc1nc2cc(OC)c(OC)cc2c(=O)n1CC` was tested, and the “activity change, negative = inhibition” value was 3.52 unspecified (inactive).
For `O=C1/C(=C/c2cccc([N+](=O)[O-])c2)Oc2cc(O)ccc21`, the “activity change, negative = inhibition” value was -11.7 unspecified (inactive).
`CCOC(=O)CC(NC(=O)c1ccco1)c1ccccc1Cl` (stereo not given) was tested, and the “activity change, negative = inhibition” value was 4.68 unspecified (inactive).
With `CS(=O)(=O)N1CCN(C(=O)Nc2ccccc2)CC1` the “activity change, negative = inhibition” value was -6.79 unspecified (inactive).
For `O=C(/C=C/c1cccs1)Nc1ccncc1`, the “activity change, negative = inhibition” value was -7.98 unspecified (inactive).
With `O=C(/C=C/c1ccc(Br)cc1)c1ccco1` the “activity change, negative = inhibition” value was -12.8 unspecified (inactive).
With `CN(c1ccc(C(=O)NC2CC3CCC2C3)cc1)S(C)(=O)=O` (stereo not given) the “activity change, negative = inhibition” value was 0.643 unspecified (inactive).
With `CCOC(=S)SCC(=O)Nc1nccs1` the “activity change, negative = inhibition” value was -10.6 unspecified (inactive).
`O=C(NCC1CCCCC1)c1cc(Br)ccc1Cl` was tested, and the “activity change, negative = inhibition” value was 3.04 unspecified (inactive).
With `N#Cc1cc([N+](=O)[O-])ccc1Oc1cccc(/C=N/NC(=O)c2ccc(Cl)cc2)c1` the “activity change, negative = inhibition” value was -3.43 unspecified (inactive).
For `c1ccc(-c2cnc(C3CCCCC3)o2)cc1`, the “activity change, negative = inhibition” value was -5.14 unspecified (inactive).
`CC(NC(=O)C1CCCN(C(=O)c2ccc(Cl)cc2)C1)c1cccc(C(F)(F)F)c1` (stereo not given) was tested, and the “activity change, negative = inhibition” value was -0.568 unspecified (inactive).
In the case of `COc1ccccc1N(CC(O)Cn1ccnc1C)S(=O)(=O)c1ccccc1` (stereo not given), the “activity change, negative = inhibition” value was -1.57 unspecified (inactive).
In the case of `COc1ccc(NC(=O)C2CCCN(C(=O)NC3CCCCC3)C2)cc1OC` (stereo not given), the “activity change, negative = inhibition” value was 6.32 unspecified (inactive).
`O=C(Nc1cccc(Br)c1)c1ccc2c(c1)SC1=NS(=O)(=O)CCN12` was tested, and the “activity change, negative = inhibition” value was 6.99 unspecified (inactive).
In the case of `COc1ccc(-c2cn3cc(C)ccc3n2)cc1F`, the “activity change, negative = inhibition” value was -2.17 unspecified (inactive).
In the case of `O=C(/C=C/c1ccc(Cl)cc1)N1CCN(c2ccccc2[N+](=O)[O-])CC1`, the “activity change, negative = inhibition” value was -7.05 unspecified (inactive).
`N#C/C(=C\c1ccco1)c1nc2ccccc2s1` was tested, and the “activity change, negative = inhibition” value was -5.66 unspecified (inactive).
`CS(=O)(=O)N(CC(=O)Nc1ccccc1C(=O)N1CCOCC1)c1ccccc1` was tested, and the “activity change, negative = inhibition” value was 13.9 unspecified (inactive).
For `NC(=O)c1oc2ccccc2c1NC(=O)Cc1ccccc1`, the “activity change, negative = inhibition” value was 9.46 unspecified (inactive).
With `COC(=O)c1ccc(-c2nc3ccccc3[nH]2)cc1` the “activity change, negative = inhibition” value was -13.8 unspecified (inactive).
For `Cc1ccc(S(=O)(=O)N(CC(=O)N2CCC(C)CC2)c2ccccc2)cc1`, the “activity change, negative = inhibition” value was 2.52 unspecified (inactive).
`O=[N+]([O-])c1ccc2c(c1)Cc1cc(F)ccc1-2` was tested, and the “activity change, negative = inhibition” value was -4.84 unspecified (inactive).
For `COc1ccc(CCNC(=O)/C(C#N)=C/c2ccc(OCC(=O)NCC3CCCO3)cc2)cc1OC` (stereo not given), the “activity change, negative = inhibition” value was 10.4 unspecified (inactive).
With `CCN(c1ccc(NC(=O)CCNC(=O)c2ccco2)cc1)C(C)C` the “activity change, negative = inhibition” value was -9.22 unspecified (inactive).
